Sfp PPTase inh: qHTS Assay for Inhibitors of Bacillus subtilis Sfp phosphopantetheinyl transferase (PPTase). 4'-phosphopantetheinyl transferase ffp (Bacillus subtilis), Q9F4F7. Biochemical Sfp PPTase activity, qHTS. Potency, µM, inactives show largest response in the series, negative = inhibition, usual class: inhibitors. 3.5% of 310,000 active. AID 1490, 2009;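 further: the enzyme is Sfp with the accession as filed and its product quenches rhodamine fluorescence; 0% = enzyme reaction without inhibitor and -100% = no enzyme wells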
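Buffer: 50 mM Hepes-Na pH 7.6, 10 mM MgCl2, 0.01% Nonidet P-40, 0.01% BSA. Enzyme 15 nM, pre-exposed to compound 15 min; substrates then added and fluorescence change tracked over 30 min.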
BAZ2B block: qHTS Assay for Inhibitors of BAZ2B; Bromodomain adjacent to zinc finger domain protein 2B (Homo sapiens), Q9UIF8; 4.4% of 360,000 active; AID 504333, 2011; AlphaScreen BAZ2B-H3K14Ac peptide displacement; Potency, µM (series often up to 114 µM), for the others: at the top dose activity change, negative = inhibition, hits mostly inhibitors; further: on the % scale 0 is the no-effect control and ±100 the full control effect; nearly all actives have a fitted effect of over 60% in size
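AlphaScreen displacement of biotin-H3(5-23)K14Ac peptide (50 nM final) from BAZ2B (50 nM final) in PBS pH 7.4, 0.01% Tween-20; complex preformed 30 min RT, then compounds (top 110 uM) 30 min RT, beads 20 min dark.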
L3MBTL1 block: qHTS Assay for the Inhibitors of L3MBTL1; Lethal(3)malignant brain tumor-like protein 1 (Homo sapiens), Q9Y468; AlphaScreen L3MBTL1–H3K9me1 peptide binding; Potency, µM (doses to about 57.1 µM), for the others: at the highest dose activity, negative = inhibition, usual class: inhibitors; 0.66% of 230,000 active; AID 485360, 2010; further: on the % scale 0 is the no-effect control and ±100 the full control effect; nearly all actives have a fitted effect of over 60% in size
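Read-out is AlphaScreen signal from streptavidin donor and nickel chelate acceptor beads (10 ug/mL final each) bridging L3MBTL1 (50 nM) and biotinylated K9-monomethylated H3(1-15) peptide (75 nM), after 30 min compound exposure at room temperature.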
G9a inh: qHTS Assay for Inhibitors of Histone Lysine Methyltransferase G9a; Histone-lysine N-methyltransferase EHMT2 (Homo sapiens), Q96KQ7; G9a H3K9 monomethylation, AlphaScreen, 2 h; Potency, µM (top dose mostly 102 µM), inactives show at the top dose activity, negative = inhibition, usual class: inhibitors; 8.8% of 350,000 active; AID 504332, 2011; further: on the % scale 0 is the no-effect control and ±100 the full control effect; nearly all actives have a fitted effect of over 75% in size
Target sequence (Q96KQ7 913-1193 limits assumed): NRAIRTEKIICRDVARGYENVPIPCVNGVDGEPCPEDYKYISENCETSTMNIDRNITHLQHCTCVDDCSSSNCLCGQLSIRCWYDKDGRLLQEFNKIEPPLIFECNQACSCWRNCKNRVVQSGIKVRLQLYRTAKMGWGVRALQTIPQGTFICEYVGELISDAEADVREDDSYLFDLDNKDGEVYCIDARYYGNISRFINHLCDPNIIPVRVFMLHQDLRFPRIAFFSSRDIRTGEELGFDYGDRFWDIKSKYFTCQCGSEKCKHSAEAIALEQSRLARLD
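Signal arises when biotinylated H3K9 peptide, once monomethylated, bridges streptavidin donor and antibody-captured acceptor beads. Enzyme at 20 nM was preincubated 15 min with test compounds; peptide 500 nM and SAM 20 uM then reacted for 2 h.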
HP1b chromo inh: HTS for Inhibitors of HP1-beta Chromodomain Interactions with Methylated Histone Tails; Chromobox protein homolog 1 (Homo sapiens), P83916; AlphaScreen HP1-beta / biotin-H3K9me3 peptide binding; Potency, µM (doses to about 114 µM), for the others: at the top dose activity change, negative = inhibition, hits mostly inhibitors; 0.56% of 390,000 active; further: nearly all actives have a fitted effect of over 70% in size
Target sequence (P83916 whole entry, looked up): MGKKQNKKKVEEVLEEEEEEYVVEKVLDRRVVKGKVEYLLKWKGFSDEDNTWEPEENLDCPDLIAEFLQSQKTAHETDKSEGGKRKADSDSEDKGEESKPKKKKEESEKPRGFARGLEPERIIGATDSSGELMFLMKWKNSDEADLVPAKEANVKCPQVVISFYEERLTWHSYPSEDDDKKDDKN
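Compound inhibition of the preformed complex between 50 nM HP1-beta and 50 nM biotinylated H3K9me3 peptide was read by AlphaScreen. Buffer was PBS pH 7.4 with 0.01% Tween-20. Incubations ran 30 min at room temperature, with 10 ug/mL donor/acceptor beads.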
JMJD2A Tudor: qHTS Assay for Inhibitors of JMJD2A-Tudor Domain | Potency, µM (doses to about 114 µM), for the others: at the top dose activity change, negative = inhibition, usual class: inhibitors | AlphaScreen JMJD2A-Tudor / H3K4me3 peptide binding | AID 504339, 2011 | 4.4% of 390,000 active | Lysine-specific demethylase 4A (Homo sapiens), O75164; further: on the % scale 0 is the no-effect control and ±100 the full control effect; nearly all actives have a fitted effect of over 50% in size
Numbers without * were called inactive; u = inconclusive; x = no result shown; [ ] = remark or other dose. Hits are enriched below; roughly 12% of the tested compounds scored in any of these assays. The call rests on the fitted dose curve; in most records, active means well fitted curve in the direction sought with a large enough effect; inconclusive means small, poorly fitted or top-dose-only effect, or another doubt; inactive means no such curve, though single readings can be large; an effect the other way counts as inactive or inconclusive. Potency means the concentration at half of the fitted maximal effect.

SMILES	Sfp PPTase inh	BAZ2B block	L3MBTL1 block	G9a inh	HP1b chromo inh	JMJD2A Tudor
CCN1/C(=C/C=C/C=C/C=C/c2sc3ccccc3[n+]2CC)Sc2ccccc21	50µM*	40µM*	x	22µM*	u	20µM*
COc1ccc(Cn2c(CNC(=O)Cc3ccc(OC)c(OC)c3)nc3cccnc32)cc1	x	-1%	x	14%[59 µM]	9%[57 µM]	-15%
S=c1[nH]nc(Cn2cnc3ccccc32)n1-c1ccccc1	u	-15%	-19%	8.9µM*	-7%	4.5µM*
CC(C)NCCCOc1ccc(Cl)cc1Br	-86%	u	0%	x	u	32µM*
CSc1ccccc1OCc1cc(C(=O)N(C)Cc2nonc2C)no1	5%	-1%	x	14%	23%	-5%
NS(=O)(=O)c1ccc(NC(=S)N2CCC(Cc3ccccc3)CC2)cc1	22µM*	u	x	14µM*	u	u
COc1ccc(C(=O)Nc2nnc(Cc3cccs3)s2)cc1OC	3%	-2%	2%	27%[0.501 µM]	31%	-35%
CN(C)CCN=Cc1c(O)n(Cc2ccc3c(c2)OCO3)c(=O)c2ccccc12	7%	u	x	50µM*	-28%	u
CCN1C(C(=O)c2ccccc2)=C(OC(=O)COc2ccc(C)cc2)c2ccccc2S1(=O)=O	x	u	x	16µM*	-3%	50µM*
CCN(C(=S)NC(=O)Cc1ccc(OC)cc1)c1ccccc1	x	x	x	x	2%	-4%
Cc1cc(C)n(CC(O)Cn2c(C)c(C)c3ccccc32)n1 (centres undefined)	-26%	35µM*	x	13µM*	u	3.5µM*
COC(=O)C1=C(C)N(c2ccc(C)c(C)c2)/C(=C/c2ccc(O)cc2)C1=O	-5%	1%	x	u	5%	-29%
Cc1cccc(C(=O)NCC(=O)OCc2cc(=O)n3nc(C4CCCCC4)sc3n2)c1	x	-2%	x	30%[59 µM]	-17%	-23%
Cc1ccc(S(=O)(=O)N2C(=O)[C@@H]3Cc4ccccc4CN3C2=O)cc1	17%	-35%	x	40µM*	-17%	7.9µM*
CC1CC(C)CN(CCCNC(=O)c2ccc(N3CCCC3=O)cc2)C1 (centres undefined)	5%	0%	x	7.9µM*	18%	-12%
O=C(N/N=C/c1cc(Br)cc(Br)c1O)c1cccc(N2CCCC2=O)c1	9%	u	u	4%	35%	89µM*
S=c1ncc2[nH]c(=S)[nH]c2[nH]1	x	x	x	x	u	11µM*
CCOC(=O)N1CCN(S(=O)(=O)c2ccc(C(=O)N(CCCN(C)C)c3nc4ccc(OC)cc4s3)cc2)CC1	-6%	-18%	x	u	10%	-17%
CCOC(=O)C1CCN(S(=O)(=O)c2cc(-c3onc(C)c3C)ccc2C)CC1	x	13%	x	10%[59 µM]	53%	21%
O=C(O)c1ccccc1C(=O)NNc1ccc(Cl)cc1	15%	-7%	-2%	u	2%	-27%
COc1ccccc1CN(C)C(=O)c1ccc2c(c1)NC(=O)CS2	12%	12%	x	-3%[59 µM]	16%	-3%
COc1ccccc1C(=O)Nc1nc(-c2cccs2)c(NC(C)=O)s1	-18%	-8%	x	u	24%	-5%
Cc1cc(C)c(NC(=O)CSC2=Nc3ccccc3C3=NC(CC(=O)NCc4cccs4)C(=O)N23)c(C)c1 (centres undefined)	x	u	x	-24%[59 µM]	9%	-17%
CC1(C)Cc2c(sc3c2c(=N)n(Cc2ccco2)c(=O)n3Cc2ccccc2)CO1	-13%	79µM*	x	u	-7%	-8%[11.4 µM]
Cc1ccc(-n2ncc(C(=O)NCCN3CCc4ccccc4C3)c2C2CCN(C(=O)OC(C)(C)C)CC2)c(C)c1	x	-15%[57.1 µM]	x	u	u	u
COc1ccc(NC(=O)COc2ccccc2C(=O)NCC(c2ccccc2)N(C)C)cc1Cl (centres undefined)	-3%	u	x	-23%	-16%	-37%

Screening data from PubChem.
